Laboratory results as given in the supplement of paper PMC6555819.

Columns and labels:
Experiment in all cases: PBM binding z-score (relative to random genomic background probes); higher = stronger binding; sequences stand for … in GC…GCGATTGACAGCGTAGAATGAAGG
[1] = tested on: FXR:RXRa (NR concentration 270 nM, RXRa partner concentration 90 nM)
Procedure, shortened: (§1)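 The probes on custom Agilent 4×180K protein-binding microarrays were double-stranded, with 34-nt variable regions bearing direct-repeat seeds, single-nucleotide variants, half-site ablations and random human genomic background sequences. Incubation lasted 1 h with ligand-free nuclear receptor dimers in PBS pH 7.4, 2% milk, 0.02% Triton X-100, 1 mM DTT, 0.2 mg/mL BSA and 0.4 mg/ml salmon testes DNA. Antibodies against each partner (one per run) detected bound dimers, and fluorescence scans were regression-normalized. Binding z-scores take the random background probes as reference.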

[2] = tested on: LXRa:RXRa (NR concentration 270 nM, RXRa partner concentration 90 nM)
Procedure, shortened: as §1

[3] = tested on: LXRa homodimer (NR concentration 270 nM)
Procedure, shortened: as §1

[4] = tested on: LXRb:RXRa (NR concentration 270 nM, RXRa partner concentration 90 nM)
Procedure, shortened: as §1

[5] = tested on: LXRb homodimer (NR concentration 270 nM)
Procedure, shortened: as §1

[6] = tested on: PPARa:RXRa (NR concentration 270 nM, RXRa partner concentration 90 nM)
Procedure, shortened: as §1

[7] = tested on: PPARg:RXRa (NR concentration 180 nM, RXRa partner concentration 90 nM)
Procedure, shortened: as §1

[8] = tested on: PPARg:RXRa 270nM:90nM, anti-RXR (NR concentration 270 nM, RXRa partner concentration 90 nM)
Procedure, shortened: as §1

[9] = tested on: PPARg:RXRa 30nM:10nM, anti-RXR (NR concentration 30 nM, RXRa partner concentration 10 nM)
Procedure, shortened: as §1

[10] = tested on: PPARg:RXRa 90nM:30nM, anti-RXR (NR concentration 90 nM, RXRa partner concentration 30 nM)
Procedure, shortened: as §1

| Sequence | PBM binding z-score [1] | PBM binding z-score [2] | PBM binding z-score [3] | PBM binding z-score [4] | PBM binding z-score [5] | PBM binding z-score [6] | PBM binding z-score [7] | PBM binding z-score [8] | PBM binding z-score [9] | PBM binding z-score [10] |
| --- | --- | --- | --- | --- | --- | --- | --- | --- | --- | --- |
| CCTAGTGGGCCATTCAGAGGTCATTGATCATATG | 2.85 | 4.29 | 6.62 | 3.77 | 0.202 | 3.98 | 2.23 | 3.11 | 0.966 | 2.3 |
| ATATGTAGGTTATCGGGTCATTCCGTTTGCGCAT | 3.08 | 3.17 | 1.85 | 3.11 | 0.638 | 4.81 | 6.78 | 5.92 | 3.37 | 5.6 |
| TCTTGTAGATCAACGGTTAAGAAAGCCGAAGCCT | 0.513 | 0.28 | -0.0283 | 0.131 | -0.0358 | 1.14 | 0.464 | 2.61 | 3.23 | 3.03 |
| ACAATGAGGTTAAGATCAGGGAAACAGAATACAT | 2.2 | 2.23 | 0.0608 | 1.85 | 0.674 | 3.04 | 2.06 | 1.68 | 0.802 | 1.24 |
| ATACCAAGGTGATCGTGAGGTCGTTTATACTAAC | 1.68 | 1.66 | 1.35 | 1.74 | 0.0373 | 1.69 | 0.492 | 0.454 | -0.0827 | 0.159 |
| CCTAGTTGGTCAGGAGGACACACACCGGATATGA | 0.321 | 0.0708 | 0.61 | 0.0444 | 0.0185 | 0.000867 | 1.08 | 0.072 | -0.0757 | -0.0104 |
| GCGACTGGGGCAAAGCAGGTTACCGTAAGGTTGG | -0.0896 | 0.23 | -0.658 | 0.135 | -1.45 | 1.51 | 0.866 | 1.45 | -0.363 | 0.645 |
| TCTTGTATATCAACAGGAGGTTAAGAAAGATCGA | 0.413 | 1.42 | 0.536 | 1.16 | 0.307 | 1.29 | 0.477 | 1.5 | 3.07 | 2.27 |
| ACTAGCAGGCCAAGTCTGGGTCACTCAAACAAAG | 0.226 | 0.263 | 0.0484 | 0.796 | -1.12 | 2.38 | 0.901 | 1.28 | 0.18 | 0.56 |
| TCTTGTACATCAGCAGGTTAAGAAAGCTGGCCAA | 0.22 | 0.475 | -0.073 | 0.542 | 0.127 | 0.883 | -0.203 | 1.47 | 2.81 | 2.33 |
| GCTAGCAGGCGATTTGGGTCACTCAATGACGGGC | 0.0524 | -0.217 | -0.513 | -0.281 | -0.929 | 1.48 | 0.632 | 0.575 | -0.192 | 0.427 |
| CCTAACAGGCCAATCTGGGTCACTCAAGGCTTGA | 1.06 | 1.75 | 0.16 | 1.19 | -0.0196 | 3.19 | 2.31 | 2.35 | 0.094 | 1.57 |
| TCATATAGGAAATACAGGTGAAAGTCGGCATCTA | 1.36 | 1.32 | 0.335 | 1.27 | 0.00276 | 1.6 | 1.1 | 2.77 | 4.7 | 3.66 |
| TCTAGTTGGTCACGGAGGTCACACAAGACGGGTA | 3.16 | 3.39 | 2.41 | 3.46 | 0.597 | 3.99 | 3.49 | 4.05 | 3.51 | 3.75 |
| CGAACGCGGGCATGAGTTGATAGCAAATGCCGAT | -0.653 | -0.715 | -0.461 | -0.883 | -1.24 | -0.441 | 0.36 | -0.484 | -0.861 | -0.633 |
| CCCCGGAGGACAACAGGAGGTCAGAGCTGCCAGA | 1.51 | 2.55 | 2.5 | 1.75 | -0.479 | 2.24 | 0.602 | 0.469 | -0.809 | -0.262 |
| GCTAGCCGGCCATTTGGGTCACTCAATGACGGGC | 0.14 | -0.0989 | -0.475 | -0.0153 | -0.65 | 1.12 | 0.338 | 0.0131 | -0.633 | -0.159 |
| CCTTACGGGTCTCTGACAGGTTATAGCATTTGGA | -0.234 | 0.159 | -0.00475 | -0.0139 | -0.262 | 0.166 | 0.168 | 0.115 | -0.351 | -0.00111 |
| GCAGACAGGTGAAACGAAGGTAACTCAGGGTGGC | 0.0182 | 0.296 | -0.444 | 0.0431 | -1.08 | 0.924 | 0.836 | 0.16 | -0.263 | -0.133 |
| CCTAGCAGGCCAGGATCACTCAAGCATTTCGCTT | -0.0228 | -0.302 | -0.315 | -0.395 | -0.796 | -0.414 | -0.143 | -0.455 | -0.969 | -0.909 |
| CCTCGGAGGACAACAGCAGGTCAGAGCTGCCAGA | 0.202 | 0.89 | 0.459 | 0.176 | -0.75 | 0.561 | 0.1 | -0.313 | -0.784 | -0.736 |
| CCTACTGGGCCAAAAACGTCATTGATGCCGATAA | -0.178 | -0.282 | -0.294 | -0.357 | -0.478 | 0.119 | 0.525 | 1.02 | -0.141 | 0.509 |
| TCTTGTAGATCAGCAGGTTAAGAAGGCTGGCCAA | 0.433 | 0.344 | -0.0872 | 0.367 | -0.714 | 0.674 | -0.387 | 1.6 | 2.59 | 2.41 |
| GCTAGCAGGCCATTTGGGTTACTCAATGACGGGC | -0.367 | -0.587 | -0.387 | -0.709 | -0.959 | 0.0439 | 0.457 | -0.378 | -0.68 | -0.152 |
| GCTCGGAGGACAATGTCAGAGCTTTGTCCGTAGA | -0.623 | -0.613 | -0.612 | -0.519 | -0.999 | -0.586 | -0.765 | -0.898 | -1.25 | -1.01 |
